Most compounds without a hit are left out; they make up all but 2.8% or so of the library.
NSD2 HMT inh: NSD2 histone methyltransferase inhibitors, primary screen, biochemical, AlphaScreen, single concentration, set 2; Histone-lysine N-methyltransferase NSD2 (Homo sapiens), O96028; NSD2 peptide methylation, 120 min; inhibition, % at 12.5 µM; 310,000 tested, 0.54% active; AID 743445, 2014; in the data active means inhibition above about 50%
Target sequence (O96028 whole entry, looked up): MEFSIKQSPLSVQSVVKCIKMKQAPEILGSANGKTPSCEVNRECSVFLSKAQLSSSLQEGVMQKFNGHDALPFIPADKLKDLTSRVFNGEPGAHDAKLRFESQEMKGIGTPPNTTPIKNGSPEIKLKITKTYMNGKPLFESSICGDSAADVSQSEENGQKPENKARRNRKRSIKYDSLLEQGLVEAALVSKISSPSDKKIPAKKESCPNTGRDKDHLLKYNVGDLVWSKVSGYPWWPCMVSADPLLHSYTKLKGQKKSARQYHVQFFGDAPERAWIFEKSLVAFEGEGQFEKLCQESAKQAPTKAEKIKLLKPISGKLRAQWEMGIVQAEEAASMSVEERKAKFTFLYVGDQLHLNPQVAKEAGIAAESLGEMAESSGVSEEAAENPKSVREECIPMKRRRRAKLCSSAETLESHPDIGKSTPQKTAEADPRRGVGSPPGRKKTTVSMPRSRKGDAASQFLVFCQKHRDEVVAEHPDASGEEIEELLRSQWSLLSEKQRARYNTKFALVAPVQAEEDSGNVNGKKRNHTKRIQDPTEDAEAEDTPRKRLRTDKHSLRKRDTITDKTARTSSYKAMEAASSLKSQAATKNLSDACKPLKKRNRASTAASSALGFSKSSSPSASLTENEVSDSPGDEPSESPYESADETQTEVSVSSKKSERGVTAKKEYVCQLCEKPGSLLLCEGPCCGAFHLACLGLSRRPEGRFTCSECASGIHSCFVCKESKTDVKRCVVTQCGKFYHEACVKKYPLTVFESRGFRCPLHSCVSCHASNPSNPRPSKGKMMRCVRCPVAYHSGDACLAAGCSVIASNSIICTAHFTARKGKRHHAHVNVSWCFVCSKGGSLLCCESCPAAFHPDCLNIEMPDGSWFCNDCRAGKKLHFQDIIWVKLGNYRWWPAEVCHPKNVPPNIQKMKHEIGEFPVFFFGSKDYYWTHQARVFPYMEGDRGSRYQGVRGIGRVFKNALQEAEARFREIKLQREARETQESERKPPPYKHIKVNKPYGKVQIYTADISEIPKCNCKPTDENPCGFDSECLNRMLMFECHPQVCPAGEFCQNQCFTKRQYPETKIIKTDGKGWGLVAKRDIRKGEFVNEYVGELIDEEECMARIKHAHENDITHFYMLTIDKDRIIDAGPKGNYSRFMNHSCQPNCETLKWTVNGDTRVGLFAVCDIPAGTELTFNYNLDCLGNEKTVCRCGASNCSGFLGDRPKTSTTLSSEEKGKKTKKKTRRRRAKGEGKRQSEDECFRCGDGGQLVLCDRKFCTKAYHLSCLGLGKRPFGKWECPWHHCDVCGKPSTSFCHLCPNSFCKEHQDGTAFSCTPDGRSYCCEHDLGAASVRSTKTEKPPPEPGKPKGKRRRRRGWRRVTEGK
PAX8 reporter: inhibitors of PAX8-driven TPO luciferase reporter, primary screen, RMG-I cells, single concentration. AID 652154, 2013. inhibition, % at 12.6 µM. SteadyGlo, 24 h. 360,000 tested, 1.2% active;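 active means mean replicate inhibition at least 60% with every replicate also reaching 60%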;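 further: luciferase light reporting Pax8 driven TPO promoter activity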
Shn3 inh set2: reduction of Shn3 3'UTR firefly luciferase signal, primary screen, Schnurri-3 inhibitor project, cell-based, Clone20 osteoblasts, set 2; Clone20 osteoblast Shn3 3'UTR firefly luciferase, 24 h; inhibition, % at 12.5 µM; 360,000 tested, 0.52% active;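 active means mean inhibition of at least 75% with every replicate also reaching 75%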
Glyco luc inh: increase of ERlucT glycosylation luciferase signal, primary screen, N-linked glycosylation inhibitor project, D54 ERlucT cells, luminescence, set 2; D54 ERlucT glycosylation luciferase reporter, 24 h; percent of 100 nM tunicamycin response; reporter increase, % at 12.5 µM; 360,000 tested, 0.23% active; AID 588692, 2011;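 active means mean luciferase reporter signal, scaled so untreated is 0 and the glycosylation-blocking control 100, at or above a set limit in every replicate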;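 further: luciferase carries N-glycosylation sites so blocking glycosylation raises the light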
LMP1 NFkB inh: EBV LMP1-driven NF-kappaB luciferase reporter inhibitors, primary screen, cell-based, luminescence, single point. LMP1-induced NF-kappaB luciferase reporter cells. 350,000 tested, 0.69% active. inhibition, % at 12.5 µM. AID 504558, 2011; in the data active means inhibition above about 41%
HIV Env fusion: inhibitors of HIV-1 Env-driven cell-cell fusion, primary screen, HeLa-JRFL effector, CEM21 target cells, luciferase. inhibition, % at 12.3 µM. 360,000 tested, 1.1% active. AID 651610, 2012;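 active means mean replicate inhibition score of at least 50 and every replicate individually at or above 50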
Hits are given with their value; - = inactive; . = not tested or not shown; [ ] = remark or other dose.

SMILES	NSD2 HMT inh	PAX8 reporter	Shn3 inh set2	Glyco luc inh	LMP1 NFkB inh	HIV Env fusion
COc1cc(-c2noc(C)c2-c2ccc3[nH]ccc3c2)cc(OC)c1OC	.	.	-	48	-	.
N#Cc1ccsc1NC(=O)COC(=O)CCS(=O)(=O)c1ccccc1	-	-	-	-	-	-
O=CN1CCN(C(C(=O)NC2CCCCC2)c2ccc(Cl)cc2)CC1 (stereo not drawn)	-	-	-	-	-	-
Cc1c(Cl)cccc1NC(=O)CC(C(=O)O)C1CCCO1 (stereo not drawn)	-	-	-	-	-	-
Cn1ncc2c(O/N=C(\N)c3ccc(C(F)(F)F)cc3)ncnc21	.	92	-	41	-	-
COc1ccc(CN(C)C[C@@H]2OCCCC[C@@H](C)Oc3ccc(NC(=O)Nc4c(C)noc4C)cc3C(=O)N([C@@H](C)CO)C[C@@H]2C)cc1	.	-	.	.	.	-
O=C(Nc1nnc(SCc2ccc(F)cc2)s1)c1cccnc1Cl	-	-	-	-	-	-
COc1ccc(NS(=O)(=O)c2ccc(-c3cnc(C4CC4)o3)cc2)cc1OC	-	-	-	-	-	-
Fc1cccc(-c2ccc(C3[C@@H]4CN(Cc5cccnc5)C[C@H]3N4)cc2)c1 (stereo partly drawn)	.	-	.	.	.	.
c1ccc(CN2CCN(c3ncnc4sccc34)CC2)cc1	-	.	.	.	.	.
C[C@H](NC(=O)C[C@H]1C[C@H]2c3cc(NC(=O)CN(C)C)ccc3O[C@H]2[C@@H](CO)O1)c1ccccc1	.	-	.	.	.	-
Cc1ccc(Nc2c(-c3ccccn3)nc3ccc(C)cn23)cc1	-	-	95.4	-	-	-
CN(C)S(=O)(=O)c1ccc(Nc2nc(C3CC3)nc3c2nnn3Cc2ccccc2Cl)cc1	-	67	-	-	-	48
COc1ccc(NC(=O)Nc2ccc3c(c2)C(=O)N([C@H](C)CO)C[C@H](C)[C@H](CN(C)CC2CC2)OCCCC[C@H](C)O3)cc1	.	-	.	.	.	64[16.7 µM]
O=C(NC1CCCCC1)C(c1ccc(F)cc1)N(Cc1ccco1)C(=O)c1csnn1 (stereo not drawn)	-	-	-	-	-	63.2
COc1ccc(NC(=O)N(C)C[C@@H]2OCCCC[C@@H](C)Oc3ccc(NS(=O)(=O)c4ccccc4)cc3C(=O)N([C@@H](C)CO)C[C@@H]2C)cc1	.	-	.	.	.	-
Cc1c(Cl)cccc1NC(=O)CC(Cc1ccccc1)C(=O)O (stereo not drawn)	-	-	-	-	44	-
COc1cccc(NC(=O)Nc2cccc(C(=O)O)c2)c1	-	80.1	-	-	61.4	71.2
CCN(CC)CCNC(=O)c1c(O)c2cc(OC)c(OC)cc2[nH]c1=O	-	.	-	-	55	-
C[C@H]1CCCCO[C@H](CN(C)C(=O)c2ccccc2)[C@@H](C)CN([C@@H](C)CO)C(=O)c2cc(NC(=O)NC3CCCCC3)ccc2O1	.	-	.	.	.	-
C[C@@H]1CN([C@H](C)CO)C(=O)c2cc(N(C)C)ccc2O[C@@H]1CN(C)Cc1ccc(-c2ccccc2)cc1	.	-	.	.	.	.
CO[C@H]1CN(C)C(=O)c2ccc(NC(=O)Nc3cc(F)ccc3F)cc2OC[C@@H](C)NC[C@@H]1C	.	.	.	.	.	-
CC(C)(O)c1cn([C@H]2C[C@@H]3O[C@@H](CO)CC[C@@H]3O[C@@H]2CCc2ccc(-c3ccncc3)cc2)nn1	.	-	.	.	.	.
O=C(C[C@@H]1C=C[C@@H](NC(=O)Nc2ccc(C(F)(F)F)cc2)[C@@H](CO)O1)NCCN1CCCC1	.	-	.	.	.	-
COc1ccccc1CNC(=O)C[C@H]1C[C@@H]2c3cc(NC(=O)c4cccnc4)ccc3O[C@@H]2[C@@H](CO)O1	.	-	.	.	.	90[16.7 µM]
SMILES	NSD2 HMT inh	PAX8 reporter	Shn3 inh set2	Glyco luc inh	LMP1 NFkB inh	HIV Env fusion
C[C@H](CO)N1C[C@H](C)[C@H](CN(C)C(=O)Nc2ccc(C(F)(F)F)cc2)Oc2c(cccc2N(C)C)C1=O	.	-	.	.	.	-
CCN1CCN(C2=C(NS(=O)(=O)c3ccccc3)C(=O)c3ccccc3C2=O)CC1	57	-	-	-	.	-
CCOC(=O)c1csc(NC(=O)CCS(=O)(=O)c2ccc(Cl)cc2)n1	-	84.0	-	-	-	-
C[C@@H]1CCCCO[C@H](CN(C)C(=O)Nc2ccc(F)cc2)[C@@H](C)CN([C@@H](C)CO)C(=O)c2cc(NS(=O)(=O)c3cccs3)ccc2O1	.	-	.	.	.	.
COc1cc(NC(=O)c2cc3cccc(OC)c3o2)cc(C(=O)Nc2cccc(C(F)(F)F)c2)c1	.	91.7	-	-	-	-
C[C@H]1CN([C@@H](C)CO)C(=O)c2cc(NS(=O)(=O)c3ccc(Cl)cc3)ccc2O[C@H]1CN(C)Cc1ccc(Cl)c(Cl)c1	.	81	.	.	.	-
C[C@H]1CCCCO[C@H](CN(C)Cc2ccc(C(F)(F)F)cc2)[C@@H](C)CN([C@@H](C)CO)C(=O)c2cc(NC(=O)NC3CCCCC3)ccc2O1	.	-	.	.	.	66[16.7 µM]
Oc1c(N=NC(=S)Nc2ccccc2F)c2ccccc2n1Cc1ccccc1F	-	-	-	-	48	-
CCCCOc1ccc(Nc2cc(Cl)ccc2C(=O)O)cn1	-	-	-	-	-	62.8
CCn1cc(C(=O)NC2CCCc3c2cnn3-c2cccc(C)c2C)cn1 (stereo not drawn)	.	-	-	-	-	57.3
Cc1ccc(S(=O)(=O)N2C[C@@H](O)COC[C@@H]3O[C@H](CC(=O)N[C@H]4CCN(Cc5ccccc5)C4)CC[C@H]32)cc1	.	-	.	.	.	.
CNC[C@H]1OCCCC[C@@H](C)Oc2ccc(NC(=O)Nc3c(C)noc3C)cc2C(=O)N([C@H](C)CO)C[C@H]1C	.	-	.	.	.	-
O=C(O)C[C@H]1C[C@H]2c3cc(NC(=O)c4ccc5c(c4)OCO5)ccc3O[C@H]2[C@@H](CO)O1	.	-	.	.	.	-
Cc1ccc(-n2[nH]c(=O)c(-c3ccccn3)c2C)cc1	-	75	-	-	66	-
O=C(N/N=C/c1c[nH]c2ccccc12)c1[nH]c2ccc(Br)cc2c1-c1ccccc1	-	94	-	-	-	-
CCCCn1c(N)c(N(CC(C)C)C(=O)c2ccc(S(=O)(=O)N(CC)c3ccccc3)cc2)c(=O)[nH]c1=O	-	-	-	-	-	101.7
N#Cc1nccnc1S(=O)(=O)c1cccs1	-	102	.	.	.	-
CN(c1ccc(Cl)cc1)c1cc(=O)n(C)c2ccccc12	-	.	-	-	-	.
C[C@@H]1CN([C@H](C)CO)C(=O)CCCn2cc(nn2)CO[C@H]1CN(C)C(=O)Nc1ccc(-c2cccs2)cc1	.	81.7	-	-	-	.
C/C=C/c1ccc2c(c1)O[C@@H](CN(C)Cc1ccccn1)[C@@H](C)CN([C@H](C)CO)S2(=O)=O	.	-	.	.	.	-
CCc1nc2ccc(C(=O)N3CC(C)CC(C)C3)cc2nc1CC (stereo not drawn)	-	.	.	.	.	.

Assay outcomes: PubChem, Broad Institute
